TDP1 cell CPT – growth inhibition of DT40 Tdp1-/-;hTDP1 cells with camptothecin (screen for TDP1 inhibitors); chicken DT40 Tdp1-/-;hTDP1 cells + 20 nM CPT, ATP luminescence, 48 h; Potency, µM (titrated, usually from 46.2 µM), inactives show top-dose activity change, negative = growth inhibition, most hits filed as inhibitors; hit rate 12% among 420,000; also: potency is read from the fitted curve at half-maximal effect; nearly all actives have a fitted effect of over 55% in size
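Chicken DT40 Tdp1-/- cells stably complemented with human TDP1 were seeded at 400 cells/well in medium containing 20 nM camptothecin, exposed to pin-transferred compounds, and grown at 37 °C for at least 48 hr. Viability was read as ATP luminescence.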
TDP1 cell noCPT – qHTS for Inhibitors of human tyrosyl-DNA phosphodiesterase 1 (TDP1): qHTS in cells in absence of CPT. Potency, µM (top dose mostly 46.2 µM), without a hit: top-dose activity change, negative = growth inhibition, actives largely listed as inhibitors. hit rate 15% among 420,000. DT40 Tdp1-/- hTDP1 cells, no CPT, ATP luminescence, 48 h. AID 686978, 2013; also: potency is read from the fitted curve at half-maximal effect; nearly all actives have a fitted effect of over 55% in size
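Seeded 400 DT40-hTDP1 cells/well (vehicle DMSO, no 20 nM CPT); pinned compounds; ≥48 hr at 37 °C; CellTiter-Glo luminescence as viability measure.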
RORg inh – ROR gamma (mouse) transcription inhibition. hit rate 5.4% among 310,000. P51450. Potency, µM (highest dose often 53.6 µM), for the others: at the highest dose activity change, negative = inhibition, most hits filed as inhibitors. Drosophila S2 Gal4-RORgamma UAS-luciferase reporter, 20 h; also: potency is read from the fitted curve at half-maximal effect; nearly all actives have a fitted effect of over 60% in size
Target sequence (P51450 whole entry, looked up, the tested form may be a part): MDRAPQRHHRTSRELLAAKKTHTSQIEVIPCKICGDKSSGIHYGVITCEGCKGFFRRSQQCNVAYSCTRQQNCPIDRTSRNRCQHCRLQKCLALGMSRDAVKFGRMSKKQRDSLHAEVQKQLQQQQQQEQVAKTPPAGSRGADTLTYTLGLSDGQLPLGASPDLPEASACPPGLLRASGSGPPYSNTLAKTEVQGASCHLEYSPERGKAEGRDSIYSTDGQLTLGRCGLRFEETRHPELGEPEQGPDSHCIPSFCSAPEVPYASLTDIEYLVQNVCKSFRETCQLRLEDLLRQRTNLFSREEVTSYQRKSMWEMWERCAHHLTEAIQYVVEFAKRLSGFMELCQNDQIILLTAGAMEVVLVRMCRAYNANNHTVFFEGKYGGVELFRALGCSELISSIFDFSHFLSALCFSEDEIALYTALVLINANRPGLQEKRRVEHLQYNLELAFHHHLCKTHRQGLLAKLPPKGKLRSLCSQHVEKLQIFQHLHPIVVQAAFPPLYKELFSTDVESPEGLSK
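Stable Schneider cell line, Gal4 DNA-binding domain fused to ROR gamma, UAS-luciferase. Cmpd 1 hr RT → CuSO4 700 uM final → 20 hr RT → luciferase reagent 10 min → luminescence.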
VP16 counter – inhibits Gal4-VP16 luciferase reporter, ROR gamma counter-screen; Drosophila S2 Gal4-VP16 UAS-luciferase, luminescence, 20 h; Potency, µM (series often up to 53.6 µM), for inactives: top-dose activity, negative = inhibition, most hits filed as inhibitors; hit rate 3.5% among 310,000;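 also: Gal4-VP16 expression switched on by copper sulfate through the metallothionein promoter; potency is read from the fitted curve at half-maximal effect; nearly all actives have a fitted effect of over 50% in size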
IL-1B inflam inh – inflammasome signaling inhibition, IL-1 beta readout | THP-1 LPS/ATP IL-1B secretion, AlphaLISA, 16 h; stronger effect = lower value | activity change, % at 57.5 µM | hit rate 4.7% among 360,000 | AID 743279; in the data active = activity change below about -50%; inconclusive = mostly about -30% to -49%
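THP-1 cells pretreated 1 hr with compounds (up to 57.5 uM final), then stimulated with LPS (250 ng/mL final) plus ATP (1.25 mM final); secreted IL-1B measured by AlphaLISA after 16 hr, decreased signal indicating inhibition.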
ELG1 DNA repair – ELG1-dependent DNA repair inhibition | HEK293T ELG1-luciferase reporter, luminescence, 16 h; DNA damage induced by 5-fluorouridine | Potency, µM (doses to about 46.1 µM), for the others: at the highest dose activity change, negative = inhibition, usual class: inhibitors | hit rate 2.3% among 330,000 | AID 504467; also: potency is read from the fitted curve at half-maximal effect; nearly all actives have a fitted effect of over 55% in size
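HEK293T cells expressing luciferase-tagged ELG1 (2,000/well) received 5-Fluorouridine plus compound or DMSO for 16 hr at 37 °C. Luciferase was read by ONE-Glo luminescence after 30 min at room temperature.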
Starred values were filed as active, the others as inactive; ? = inconclusive; . = no result shown; [ ] = dose if it differs, or a comment. A selection: hits, their analogues and other compounds. The true share with any hit is near 21%. Unless noted, calls follow the shape of the dose curve; as a rule, active = well fitted curve in the direction sought with a large enough effect; inconclusive = small, poorly fitted or top-dose-only effect, or another doubt; inactive = no such curve, though single readings can be large; an effect the other way counts as inactive or inconclusive. % is scaled to controls: 0 for no effect and ±100 for the full control effect.

SMILES	TDP1 cell CPT	TDP1 cell noCPT	RORg inh	VP16 counter	IL-1B inflam inh	ELG1 DNA repair
Cc1ccsc1-c1cc2nc(NCCOc3ccccc3Cl)n(C)c(=O)c2s1	?	?	.	.	-10.4	.
CCOc1ccc(OCCCC(=O)N(C)CC(=O)Nc2ccccc2Br)cc1	?	?	.	.	17.4	-15.1%
CCN(CC(=O)Nc1ccccc1OC)C(=O)CCOc1ccc(C(C)(C)C)cc1	?	?	.	.	0.7	-3.8%
Cc1ncc2c(c1CNS(=O)(=O)N(C)C)CCN(C(=O)/C=C/c1ccccc1F)C2	12.6%[9.04 µM]	-12.7%	.	.	.	.
CC(c1ccco1)N(C(=O)c1cc(Cl)cc(Cl)c1)c1ccccn1 (stereo not drawn)	9.2µM*	8.2µM*	-15.7%	21.4%	-18.7	-10.9%
C[C@H]1CN(c2ccccc2)C(=O)[C@@H]1CC(=O)Nc1ccccc1	6.7%	-26.8%	.	.	-19.1	.
O=C(Nc1cc(Sc2nc3ccccc3s2)cc([N+](=O)[O-])c1)c1ccccc1	?	16.4µM*	35.0%	2.9%	19.2	?
Cc1ccccc1C(=O)O/N=C(\c1ccccc1)c1ccccn1	?	-24.0%	?	?	10.0	-9.3%
Nc1nnnn1/N=C/c1ccc(N2CCCCC2)c([N+](=O)[O-])c1	20.6µM*	13µM*	?	-26.1%	-7.1	26.3%
CCOCCCn1c(C)nc2c(c1=O)c1nc3ccccc3nc1n2-c1ccc2c(c1)OCCO2	?	?	1.0%	4.6%	16.8	?
Cc1ccc(-c2nc(C(=O)NC3CCCCCC3)no2)cc1	?	18.4µM*	.	.	-5.6	.
Cc1ccc(NC(=O)c2ccccc2CCc2ccccc2)c(C)c1	-10.2%	-26.1%	-1.5%	-9.7%	0.0	6.0%
CNC(=O)c1[nH]cnc1C(=O)Nc1cccc(OC)c1	?	-29.8%	7.08µM*	14.1µM*	-3.2	?
Cc1cc(C)cc(OCC(=O)Nc2nc(-c3cccnc3)cs2)c1	14.6µM*	9.2µM*	?	?	0.0	?
CCn1c2ccccc2c2nnc(SCc3ccc(C(=O)OC)o3)nc21	18.4µM*	23.1µM*	?	12.6µM*	-20.9	?
C=CC(=O)Oc1ccc(N2Cc3ccccc3C2=O)cc1	3.66µM*	4.61µM*	.	.	-0.4	.
O=C1CC(/C=C/c2ccc(Cl)cc2)=Nc2ccccc2N1	?	14.6µM*	?	28.9%	-93.8*	?
COc1ccc(CNC(=O)C2(C)Cc3c(-c4ccc5c(c4)OCO5)ccnc3O2)cc1OC (stereo not drawn)	?	16.4µM*	.	.	23.5	.
O=C(COC(=O)c1cc(=O)c2ccccc2o1)NC1CCCC1	11.9%	-13.7%	19.5%	-16.7%	2.4	-24.4%
Cc1ccc(CNC(=O)Cc2c(C(=O)O)c(C)cn2C)cc1	1.5%	-2.1%	.	.	.	.
COc1cc(NC(=O)COC(=O)c2ccccc2SCC(=O)N2CCCC2)cc(OC)c1	?	?	.	.	3.8	?
Cc1ccc(NS(=O)(=O)c2ccc(C)c(NC(=O)c3ccc(S(=O)(=O)N4CCCCCC4)cc3)c2)c(C)c1	18.4µM*	10.3µM*	.	.	8.0	.
COc1ccncc1-c1ccccc1C1=CC(=O)CC(C)(C)C1=O	-12.3%	?	.	.	16.9	.
CCc1ccc(NC(=O)Cn2c(=O)n(-c3cccc(OC)c3)c(=O)c3c(C)c(C(=O)N(C)C)sc32)cc1	0.5%	-7.3%	.	.	.	.
CC(N)c1csc(Nc2nccc(C(F)(F)F)n2)n1 (stereo not drawn)	5.1%	?	.	.	4.4	.
SMILES	TDP1 cell CPT	TDP1 cell noCPT	RORg inh	VP16 counter	IL-1B inflam inh	ELG1 DNA repair
CC1Cc2ccccc2N1C(=O)COc1nc2ccccc2nc1N1CCOCC1 (stereo not drawn)	7.31µM*	9.2µM*	-4.1%	-12.3%	-3.1	-2.3%
Cc1ccc(NS(=O)(=O)c2ccc3c(c2)n(C)c(=O)n3C)cc1C	16.4µM*	20.6µM*	?	-22.4%	152.2	16.3%
COCCNc1nc2cc(-c3ccccc3C)sc2c(=O)n1C	18.4µM*	?	.	.	38.7	.
Cc1cccc(-c2nn(-c3ccccc3)cc2C(=O)N2CCN(C3CCS(=O)(=O)C3)CC2)c1 (stereo not drawn)	-3.9%	-5.5%	.	.	1.8	13.6%
CCCc1c(-c2ccc(F)cc2F)ncn1Cc1cccc(-c2ccccc2)c1	5.17µM*	4.11µM*	.	.	-9.0	.
CCOC(=O)c1ccc(NC(=O)c2ccccc2[N+](=O)[O-])cc1	-7.2%	18.4µM*	?	-22.3%	11.8	?
CC1CN(C(=O)c2cc(S(=O)(=O)N(C)c3ccc(F)cc3)ccc2Cl)CC(C)O1 (stereo not drawn)	2.31µM*	1.03µM*	3.5%	-6.7%	1.6	?
O=C(CSc1nc(O)c(C2CCCCC2)c(=O)[nH]1)Nc1ccc(F)cc1	-4.5%	-8.2%	-17.5%	2.3%	-15.0	-1.1%
COc1ccc([C@H]2CC(=O)C=C(c3cccc(OC)c3OC)C2)cc1OC	?	23.1µM*	.	.	18.8	9.2µM*
O=C(NC1CCCCC1)C(c1ccc(C(F)(F)F)cc1)n1c(=O)c(-c2cc3ccccc3[nH]2)nc2ccccc21 (stereo not drawn)	14.6µM*	?	.	.	70.0	.
CCN(CC(=O)NC(c1ccccc1)c1ccccc1)Cc1nc2ccccc2c(=O)[nH]1	?	?	2.51µM*	11.2µM*	-10.5	-3.9%
CN(C)CCCNc1nc2cc(-c3ccc(F)cc3)sc2c(=O)n1C	18.4µM*	18.4µM*	.	.	-15.0	.
N#CC1=C(N)N(c2ncn[nH]2)C2=C(C(=O)CCC2)C1c1ccccc1 (stereo not drawn)	-0.6%	-14.8%	23.6%	3.0%	5.5	7.5%
COc1ccc(C(=O)NCCCN2CCCC2=O)cc1S(=O)(=O)N1CCOCC1	-3.5%	8.2%	.	.	-12.9	.
Cc1c(C(=O)Nc2ccc(F)c(F)c2)oc2ccc(S(=O)(=O)N3CCCCC3)cc12	23.1µM*	?	-10.2%	3.9%	?	?
CCC(=O)c1ccc(OCC(=O)Nc2cc(S(=O)(=O)N3CCCCC3)ccc2N2CCN(CC)CC2)cc1	?	18.4µM*	.	.	-16.0	?
CN(C(=O)CO/N=C/c1ccc(Cl)cc1)c1ccccc1	-18.3%	-25.2%	29.4%	11.2%	-51.1*	-2.8%
COc1ccc(CCNC(=S)NCc2ccc(Cl)c(Cl)c2)cc1OC	-2.5%	?	?	-3.7%	-85.3*	-12.9%
COc1ccccc1-n1c(SCC(=O)NCc2ccc3c(c2)OCO3)nc2cc([N+](=O)[O-])ccc21	4.11µM*	20.6µM*	?	?	?	?
CCOC(=O)C1=CCN(S(=O)(=O)c2ccc(F)cc2)C1c1cccc(F)c1 (stereo not drawn)	-25.5%	?	.	.	1.4	.
COc1cc(NC(=O)CN2CCN(CC(=O)Nc3ccccc3OC)CC2)cc(OC)c1	16.4µM*	?	14.3%	-7.3%	-9.7	-25.9%
